This passage reports growth results from PubChem BioAssay (NCI).

Holding throughout (assay): NCI-60 one-dose screen, 48 h (100 = growth as untreated, 0 = no growth, -100 = all killed)
Common to all, as to details: 10 µM unless noted

The subject of assay [1] is DU-145 prostate.
The subject of assay [2] is K-562 leukemia.
The subject of assay [3] is MDA-MB-231 breast.
For assay [4], the system named is RXF 393 renal.
Assay [5] deals with SF-268 CNS.
Assay [6] concerns SF-295 CNS.
Assay [7] has as its system SF-539 CNS.
Assay [8] relates to UACC-257 melanoma.
The subject of assay [9] is M14 melanoma.
Assay [10] deals with MALME-3M melanoma.

This is part of a sample that, as a whole, favours compounds with a hit. Of some 83,000 tested, about 20% had one in any assay.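 Single-dose data. Exposure time 48 hours. Values below 10 considered active.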 A number with no mark means an inactive call. Activity calls are given as the source filed them.

Take `COC(=O)[C@H]1[C@H]2C[C@@H]3c4[nH]c5cc(OC)ccc5c4CCN3C[C@H]2C[C@@H](OC(=O)/C=C/c2cc(OC)c(OC)c(OC)c2)[C@@H]1OC`: the growth in assay [1] was 40.8%; in assay [2], -2.87% (active); in [3] it was 65.1%; in assay [4], 61%; in [5], 68.6%; in [6] it was 14.6%. Moreover, the growth in assay [7] was 71.8%; in assay [8] it was 85%; in [9] it was 71.5%.

Take `O=C(CN1CCN(c2ccc(Cl)cc2)CC1)N1CCN(c2nnc(-c3ccccc3)c(-c3ccccc3)n2)CC1`: the growth in assay [1] is 62.8%; in assay [2], 4.43% (active); in [10], 76.5%; in [3] it was 64.5%; in assay [5], 58.5%; in assay [6] it was 38.4%. The growth was 50.5% in [7] and 60.1% in assay [9].

Turning to `CC[C@@H](C)/C=C(C)/C=C/C(=O)c1c(O)c(-c2ccc(O)cc2)cn(OC2CC(=O)CCC(C)OC(=O)CC2O)c1=O` (some centres not stated), the growth in assay [1] was 4.8% (active); in assay [2], 13.8%; in assay [3], 42.6%; in assay [4], 33.6%; in assay [5], -7.36% (active); in assay [6] it was -22% (active). For the same compound, the figures for the growth in assay [7], in assay [8] and in assay [9] were -4.57% (active), -2.46% (active) and -13.7% (active), respectively.

As to `CC(NC(=O)Oc1cccc2ccccc12)c1ccccc1` (configuration not stated), the growth was 107% in assay [1]; 84.1% in assay [2]; 77.6% in assay [3]; 105% in assay [4]; 78.1% in assay [5]; 107% in [6]. For the same compound, the values for the growth in assay [7], in [8] and in assay [9] were 97.9%, 73.2% and 107%, respectively.

For `O=C(CN1CCN(c2ccc(Cl)cc2)CC1)N1CCN(c2nnc(-c3ccc(Cl)cc3)c(-c3ccc(Cl)cc3)n2)CC1`, the growth in [1] is 87%; in assay [2], 33%; in assay [10], 114%; in assay [3] it was 95.1%; in [5], 83.4%; in [6], 82.3%. Moreover, the growth was 82.3% in [7] and 74.3% in assay [9].

Regarding `N[C@H](CS)C(=O)O`, the growth in [1] is 121%; in [2] it was 107%; in assay [10], 91%; in assay [3], 114%; in assay [5] it was 119%; in [6], 94.4%. The growth in assay [7] is 89.7%; in assay [9] it was 116%.

`CCOC(=O)C1C(=O)NC(C(=O)OCC)(C(=O)OCC)C1CC` (configuration not stated): the growth in [1] was 117%; in [2], 114%; in [3], 98.7%; in assay [4] it was 116%; in [5], 108%; in [6], 113%. Moreover, the growth in assay [7] is 122%; in [8], 106%; in assay [9] it was 110%.

As for `O=C1OC(Oc2ccccc2)(c2ccccc2)c2ccccc21` (configuration not stated), the growth in [1] is 108%; in assay [2], 55.3%; in assay [3], 98.3%; in assay [4], 120%; in assay [5], 95.3%; in assay [6] it was 150%. Moreover, the growth in assay [7] is 100%; in assay [8], 112%; in assay [9], 111%.

Turning to `O=C1OC2(c3ccccc31)c1ccccc1-c1ccccc12`, the growth in [1] is 114%; in [2], 36.5%; in assay [3], 68.3%; in assay [4] it was 96.8%; in assay [5] it was 86.8%; in [6], 75.4%. Further, the growth is 99.2% in [7], 88.7% in assay [8] and 50.7% in assay [9].

As to `Cn1c(=O)c2[nH]c(=S)n(Cc3ccccc3)c2n(C)c1=O`, the growth was 105% in assay [1]; 84.6% in [2]; 101% in [3]; 120% in assay [4]; 95.8% in assay [5]; 118% in assay [6]. For the same compound, the growth in assay [7] was 93.8%; in assay [8], 90.4%; in assay [9] it was 99.7%.

As to `COc1ccc(C2CC(c3ccc4c(c3)OCO4)=NN2C=O)cc1` (configuration not stated), the growth in assay [1] was 107%; in [2], 90.3%; in assay [3], 84.2%; in assay [4], 100%; in assay [5], 108%; in [6], 113%. Moreover, the growth in assay [7] was 98.8%; in assay [8] it was 110%; in assay [9] it was 102%.

On to `CCOC(CNCc1cc(C)c2[nH]c3ccccc3c2c1C)OCC`, for which the growth is 109% in [1]; 34.3% in [2]; 63% in [3]; 73.2% in assay [4]; 86.2% in assay [5]; 60.2% in assay [6]. For the same compound, the growth is 83.7% in assay [7], 76% in assay [8] and 64.9% in [9].

Regarding `CC(=O)c1ccccc1NC(=O)C(C)(c1ccccc1)c1ccccc1`, the growth in assay [2] was 72.5%; in [10], 83%; in assay [3], 88.8%; in assay [5], 92.6%; in [6], 86.1%; in assay [7], 105%. In addition, the growth in assay [8] was 85.9%; in assay [9] it was 99.9%.

Regarding `O=C(COc1ccc(/C=C2\Oc3ccc4ccccc4c3C2=O)cc1)c1ccc(Cl)cc1`, the growth in assay [2] was 89.7%; in assay [10], 110%; in [3], 113%; in assay [5], 97.6%; in assay [6], 96.9%; in [7] it was 93.1%. In addition, the results for the growth in assay [8] and in [9] were 103% and 95%, respectively.

As to `O=C(COc1cccc(/C=C2\Cc3ccccc3C2=O)c1)c1ccc(Cl)cc1`, the growth in assay [2] was 100%; in [10] it was 90%; in [3] it was 84.1%; in assay [5] it was 117%; in [6] it was 124%; in assay [7] it was 95.6%. For the same compound, the growth was 96.4% in [8] and 105% in assay [9].

For the compound `CC(=O)Nc1cc(C(c2ccccc2)c2ccccc2)cc(C(c2ccccc2)c2ccccc2)c1C`, the growth is 35.3% in assay [2]; 75.2% in assay [10]; 69.8% in [3]; 53.5% in [5]; 54.9% in assay [6]; 77.3% in [7]. For the same compound, the growth in assay [8] is 64.8%; in [9] it was 79.2%.
